Compounds without any hit were thinned out: in the full panel of roughly 83,000, 20% have a hit.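 Note: values are percent growth. 100 is the growth of untreated cells, values between 100 and 0 indicate rising inhibition; between -100 and 0 indicates cell death.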 A number with no mark means an inactive call. The source made the active and inactive calls. How the source made its calls: active means growth percent below 10; inactive means the rest.

This test has as its system NCI-H23 lung. Briefly: NCI-60 one-dose screen, 48 h (100 = growth as untreated, 0 = no growth, -100 = all killed). As to conditions: 10 µM.
Consider `COc1cc2nc(Nc3cccc(NC(C)=O)c3)nc(N)c2cc1OC`, for which the growth is 135%.

On to `COc1ccc(-c2nc3sc(C4CC4)nn3c2/C=C2/C(=O)Nc3ccc(OC)cc32)cc1`, for which the growth is 82%.

Turning to `Cc1cc(N(CCCNc2ccnc3cc(Cl)ccc23)Cc2cccs2)nc(Cl)n1`, the growth was 25.3%.

Consider `O=C1OCC2=C1C(c1cccc(Br)c1)c1cc3c(cc1N2CCO)CCC3` (centres undefined), for which the growth is 21.1%.

`COc1ccc(/C=C2/CN(C(=O)c3ccc(C)cc3)C/C(=C\c3ccc(OC)cc3)C2=O)cc1`: the growth is 87.6%.

In the case of `Cc1ccc(C(=O)Nc2cccc(F)c2)cc1NC(=O)C1(c2ncnc3[nH]ccc23)CC1`, the growth is 68.2%.

For the molecule `Clc1ccccc1N=Cc1ccc2c(c1)OCO2`, the growth is 108%.

As to `CC12O[C@H](C[C@@H](OC(=O)c3ccccc3)[C@H]1O)n1c3ccccc3c3c4c(c5c6ccccc6n2c5c31)C(=O)NC4=O`, the growth was 56.9%.

With `CCN(CC)CCNc1ccc(CO)c2oc3cc(Cl)ccc3c(=O)c12`, the growth is 87.2%.

As for `N#Cc1ncc(-c2cc(F)c(F)c(F)c2)c(NC2CCCCCC2)n1`, the growth was 92.9%.

On to `CC/C(C)=C(\C)C(=O)O`, for which the growth is 101%.

With `CC(=O)N1N=C(c2ccc(Cl)cc2)CC1c1sc(Cl)nc1Cl` (centres undefined), the growth is 87.4%.

As to `Nc1ncn(C2OC(CO)C(O)C2O)c(=O)n1` (centres undefined), the growth was 30.3%.

In the case of `Nc1c(C(=O)Nc2cccc(Br)c2)sc2nc3c(cc12)C(O)CCC3` (centres undefined), the growth is 34.9%.

Turning to `Oc1[nH]c2ccc(Cl)cc2c1/C=c1/ccc2c(c1)N=C(c1cccs1)N=2`, the growth was 64.4%.

Take `Clc1cc2c(c(CSc3nc4ccccc4n4cccc34)c1)OCOC2`: the growth is 77.9%.

For the molecule `O=C1NC(=O)c2ncccc21`, the growth is 101%.

`NC1=NC(=O)C(c2ccccc2)(c2ccccc2)S1`: the growth was 106%.

As to `Cn1c([N+](=O)[O-])cnc1/C=C1\Oc2cc(Cl)ccc2C1=O`, the growth was -22.8% (active).

Consider `c1ccc(C(NC2CC3CCC2C3)c2ccccc2)cc1` (centres undefined), for which the growth is 105%.

On to `COc1cc(/C=C2\Oc3cc(OCC(=O)c4ccccc4)ccc3C2=O)cc(OC)c1OC`, for which the growth is 105%.

As for `CC1(C)Cc2c(sc3ncn4nc(-c5ccc(O)cc5)nc4c23)CO1`, the growth was 90.9%.

Consider `O=C(N/N=C/c1cc2ccccc2c2ccccc12)c1cc(O)c(O)c(O)c1`, for which the growth was 70.2%.

As for `CCOC(=O)c1ccoc1`, the growth was 103%.

Take `O=[P@@]1(c2ccccc2)O[C@H](COCc2ccccc2)[C@@H](OCc2ccccc2)[C@H](OCc2ccccc2)[C@H]1O`: the growth was 64.4%.

As to `CN(C)CCN1C(=O)c2cccc3c(-c4ccc5ncn(C6CCCCC6)c5c4)ccc(c23)C1=O`, the growth is 30.5%.

For the molecule `CN(C)c1ccc(N=C2C=CC(=O)c3ccccc32)cc1`, the growth was 35.1%.

Take `CC(=O)CSC(C)=O`: the growth was 108%.

In the case of `COc1ccc(Nc2ccnc(NCCNc3ccnc4cc(Cl)ccc34)n2)cc1`, the growth is 48.8%.

In the case of `N=C(N)c1ccc(-c2ccc(-c3cccs3)s2)cc1`, the growth was 83.8%.

Consider `CC(C)(Cl)CCC1=C(Cl)C(=O)c2ccccc2C1=O`, for which the growth is 32.9%.

As to `CCOCCOCCOCCOCCOCCOCCOCCOCCOCCO` (tested in a mixture with another compound), the growth is 7.79% (active).

On to `CCCCCCCCCCCCCC[n+]1ccc(C(N)=O)cc1`, for which the growth is 16.7%.

With `COc1ccc(-c2nc(-c3nc4ccc(OC)cc4[nH]3)cc3c2[nH]c2ccccc23)cc1`, the growth is 55%.

Consider `COc1ccc(Oc2nc(NC3CCCC3)nc(Sc3ccc(OC)cc3)n2)cc1`, for which the growth is 79.6%.

For `COc1cc2cc3c(nc2cc1OC)CCN3Cc1ccc(NC(=O)Nc2cc(C(F)(F)F)cc(C(F)(F)F)c2)cc1`, the growth was 77.9%.

In the case of `CCCCCC(=O)c1ccc(OCCCN2CCN(C(=O)OCC)CC2)cc1`, the growth was 81.2%.

For the molecule `COc1ccc(-c2cc(/C=C/C(=O)c3cc(OC)c(OC)c(OC)c3)[nH]n2)cc1OC`, the growth was 47.2%.

In the case of `COc1cccc(-c2cc(-c3cccc(NS(C)(=O)=O)c3)nc(N)c2C#N)c1O`, the growth was 26.7%.

The values are drawn from PubChem BioAssay (NCI).
